As usually defined, the AC50 is the midpoint of the concentration-response curve, whichever way the signal moves.

The values that follow come from PubChem BioAssay (EPA / NIEHS).

Test [1] in a line: ATG_CRE_CIS: Attagene CIS-FACTORIAL HepG2 Assay for human cAMP Responsive Element (CRE) binding protein 3 (AID 2282926). Conditions: HepG2 CRE cis-reporter, Attagene multiplexed mRNA; actives raise or lower the signal. Put shortly:
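Capillary electrophoresis of 6-FAM-labelled, HpaI-digested PCR products quantified reporter transcripts. These came from HepG2 transiently transfected with cis-element reporters and exposed to test chemicals for 24 hours, with DMSO defining baseline activity.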

In test [2] the target is CCAAT/enhancer-binding protein beta (Homo sapiens) (UniProt P17676). Nature of the test: ATG_C_EBP_CIS: Attagene CIS-FACTORIAL HepG2 Assay for human CCAAT/Enhancer Binding Protein (C/EBP) beta (AID 2282927). Conditions: HepG2 Attagene cis-factorial transcription factor reporter; actives raise or lower the signal. Put shortly: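 Transiently transfected HepG2 (MRTU library, endogenous TF-driven promoters); 24 h dosing; total RNA → oligo(dT) RT → PCR → 6-FAM primer extension → HpaI digest → CE; fit bidirectionally vs DMSO.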

The nature of test [3]: ATG_CMV_CIS: Attagene CIS-FACTORIAL HepG2 Assay for human CMV (Internal Marker) (AID 2282928).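 Further: endpoint acts as a background internal control marker rather than a target.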 To be noted: HepG2 CMV promoter reporter, transcription factor profiling; actives raise or lower the signal. Put shortly: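 Fluorescence intensity of RT-PCR-derived reporter fragments, resolved by capillary electrophoresis, gives the signal. HepG2 liver cells bearing transfected cis-element reporters were treated 24 h; activity in either direction was fit relative to DMSO-treated controls.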

Test [4] in a line: ATG_DR4_LXR_CIS: Attagene CIS-FACTORIAL HepG2 Assay for human Liver X Receptor (LXR), DR4 submotif (AID 2282929). Conditions: HepG2 Attagene DR4 cis-reporter, mRNA transcription; actives raise or lower the signal. Put shortly: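 Measures endogenous transcription factor activity via a DR4-driven reporter transcript in human HepG2 cells. Compounds incubated 24 h; mRNA quantified by RT-PCR and capillary electrophoresis, analysed as gain or loss of signal versus DMSO.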

Test [5] addresses Aryl hydrocarbon receptor (Homo sapiens) (UniProt P35869). Briefly: ATG_Ahr_CIS: Attagene CIS-FACTORIAL HepG2 Assay for human Aryl Hydrocarbon Receptor (Ahr) (AID 2282930). To be noted: HepG2 AhR cis-factorial reporter transcription; actives raise or lower the signal. Put shortly: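 Read-out: reporter mRNA quantified by RT-PCR with fluorescent primer extension and capillary electrophoresis. Human HepG2 liver cells carried transfected cis-promoter reporter units and were exposed to chemical for 24 h; gain or loss fitted relative to DMSO.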

Test [6] is described as follows: ATG_AP_1_CIS: Attagene CIS-FACTORIAL HepG2 Assay for human Activator Protein 1 (AP-1) (AID 2282931). Conditions: HepG2 Attagene cis-factorial AP-1 reporter mRNA; actives raise or lower the signal. Put shortly: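 Bidirectional concentration-response fitting against DMSO controls. Underlying signal: reporter mRNA from cis-promoter constructs in transiently transfected HepG2, measured after 24 h by RT-PCR and capillary electrophoresis.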

A short description of test [7]: ATG_BRE_CIS: Attagene CIS-FACTORIAL HepG2 Assay for human Bone Morphogenetic Protein (BMP) Response Element (BRE) (AID 2282933). Conditions: HepG2 BMP response element reporter, Attagene transcription factor profiling; actives raise or lower the signal. Put shortly: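 Endogenous transcription factor activity at a BMP response element was monitored in transfected HepG2 cells 24 h after dosing. Fluorescent RT-PCR products were resolved by capillary electrophoresis, and activity was fitted in both directions versus DMSO.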

Test [8] deals with Transcription factor E2F1 (Homo sapiens) (UniProt Q01094). Briefly: ATG_E2F_CIS: Attagene CIS-FACTORIAL HepG2 Assay for human E2F Transcription Factor 1 (AID 2282935). Conditions: HepG2 Attagene cis-reporter, E2F reporter RNA transcripts; actives raise or lower the signal. Put shortly:
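Transient MRTU transfection of HepG2; 24 h compound exposure; RNA → oligo(dT) RT → PCR → FAM label → HpaI cut → CE fluorescence. Gain/loss of signal fit against DMSO.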

Test [9] in a line: ATG_AP_2_CIS: Attagene CIS-FACTORIAL HepG2 Assay for human Activator Protein 2 (AP-2) (AID 2282932). To be noted: HepG2 AP-2 cis-reporter, Attagene transcription factor profiling; actives raise or lower the signal. The method, boiled down:
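Read-out: fluorescent reporter mRNA via RT-PCR and capillary electrophoresis, 24 h post-dose in transiently transfected HepG2. Endogenous factors drive cis-promoter reporters; gain or loss of signal fitted bidirectionally against DMSO.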

Test [10] has as its target Retinoic acid receptor alpha (Homo sapiens) (UniProt P10276). Nature of the test: ATG_DR5_RAR_CIS: Attagene CIS-FACTORIAL HepG2 Assay for human Retinoic Acid Receptor Alpha (RARE), DR5 submotif (AID 2282934).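 On AC50: reporter responds to endogenous RAR alpha beta and gamma in HepG2 not RARA alone.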 Conditions: HepG2 Attagene cis-factorial RARE DR5 reporter, mRNA; actives raise or lower the signal. The method, boiled down:
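Read-out: DR5-driven reporter transcript measured by RT-PCR, 6-FAM primer extension, HpaI digest and capillary electrophoresis. Human HepG2 liver cells carry transiently transfected cis-element reporter constructs; dosing lasts 24 h. Gain or loss of signal fitted against DMSO baseline.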

Calls of active or inactive are those of the source. How the source made its calls: active means hit-call score of the fitted dose curve at least 0.9, where 1 is the maximum; inactive means score below 0.9.

Chain of Retinoic acid receptor alpha (Homo sapiens) (P10276 whole entry, looked up): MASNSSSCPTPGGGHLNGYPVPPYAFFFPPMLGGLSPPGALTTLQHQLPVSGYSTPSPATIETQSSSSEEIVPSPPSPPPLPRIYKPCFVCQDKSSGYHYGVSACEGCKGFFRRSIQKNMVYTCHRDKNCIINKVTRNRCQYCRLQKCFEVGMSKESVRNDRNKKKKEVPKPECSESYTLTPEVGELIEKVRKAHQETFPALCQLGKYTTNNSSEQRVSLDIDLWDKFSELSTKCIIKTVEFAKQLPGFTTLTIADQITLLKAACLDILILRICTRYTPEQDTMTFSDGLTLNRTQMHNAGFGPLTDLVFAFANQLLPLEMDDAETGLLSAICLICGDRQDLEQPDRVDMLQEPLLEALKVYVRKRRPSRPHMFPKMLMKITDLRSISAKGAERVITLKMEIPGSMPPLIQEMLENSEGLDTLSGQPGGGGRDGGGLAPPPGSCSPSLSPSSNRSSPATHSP
Chain of Aryl hydrocarbon receptor (Homo sapiens) (P35869 whole entry, looked up): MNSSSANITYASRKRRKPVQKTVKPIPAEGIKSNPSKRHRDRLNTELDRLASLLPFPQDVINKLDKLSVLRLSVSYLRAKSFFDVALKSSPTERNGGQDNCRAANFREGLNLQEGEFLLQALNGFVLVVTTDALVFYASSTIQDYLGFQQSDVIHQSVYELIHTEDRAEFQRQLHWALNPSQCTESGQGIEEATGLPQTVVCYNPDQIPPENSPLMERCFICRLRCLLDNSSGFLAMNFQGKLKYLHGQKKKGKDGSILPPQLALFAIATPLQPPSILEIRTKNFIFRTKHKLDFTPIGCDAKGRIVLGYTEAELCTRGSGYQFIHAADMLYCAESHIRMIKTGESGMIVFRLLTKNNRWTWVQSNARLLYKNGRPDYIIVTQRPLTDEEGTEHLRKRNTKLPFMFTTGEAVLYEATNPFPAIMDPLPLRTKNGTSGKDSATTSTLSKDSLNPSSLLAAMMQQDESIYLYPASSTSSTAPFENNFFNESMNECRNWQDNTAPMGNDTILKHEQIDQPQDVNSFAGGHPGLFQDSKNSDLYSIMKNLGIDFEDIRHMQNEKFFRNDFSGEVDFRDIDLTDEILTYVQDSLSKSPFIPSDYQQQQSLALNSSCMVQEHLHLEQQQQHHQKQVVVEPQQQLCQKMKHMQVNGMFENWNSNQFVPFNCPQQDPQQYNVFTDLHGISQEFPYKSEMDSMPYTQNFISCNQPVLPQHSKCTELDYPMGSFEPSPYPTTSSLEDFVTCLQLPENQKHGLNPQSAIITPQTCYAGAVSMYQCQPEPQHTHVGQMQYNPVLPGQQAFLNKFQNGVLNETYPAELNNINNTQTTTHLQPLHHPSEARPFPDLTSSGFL
Chain of Transcription factor E2F1 (Homo sapiens) (Q01094 whole entry, looked up): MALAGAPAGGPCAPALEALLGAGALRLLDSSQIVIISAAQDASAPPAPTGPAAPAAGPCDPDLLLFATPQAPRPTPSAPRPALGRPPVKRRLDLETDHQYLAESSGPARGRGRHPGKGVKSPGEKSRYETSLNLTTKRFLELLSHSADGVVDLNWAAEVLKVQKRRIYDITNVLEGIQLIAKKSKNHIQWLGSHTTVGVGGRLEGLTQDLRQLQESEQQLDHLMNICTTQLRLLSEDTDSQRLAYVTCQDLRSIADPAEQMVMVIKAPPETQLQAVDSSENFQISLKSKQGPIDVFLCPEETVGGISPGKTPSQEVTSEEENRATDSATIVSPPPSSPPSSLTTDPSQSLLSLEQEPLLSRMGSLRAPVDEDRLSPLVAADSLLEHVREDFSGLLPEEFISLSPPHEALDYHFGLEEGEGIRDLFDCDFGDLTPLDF
Chain of CCAAT/enhancer-binding protein beta (Homo sapiens) (P17676 whole entry, looked up): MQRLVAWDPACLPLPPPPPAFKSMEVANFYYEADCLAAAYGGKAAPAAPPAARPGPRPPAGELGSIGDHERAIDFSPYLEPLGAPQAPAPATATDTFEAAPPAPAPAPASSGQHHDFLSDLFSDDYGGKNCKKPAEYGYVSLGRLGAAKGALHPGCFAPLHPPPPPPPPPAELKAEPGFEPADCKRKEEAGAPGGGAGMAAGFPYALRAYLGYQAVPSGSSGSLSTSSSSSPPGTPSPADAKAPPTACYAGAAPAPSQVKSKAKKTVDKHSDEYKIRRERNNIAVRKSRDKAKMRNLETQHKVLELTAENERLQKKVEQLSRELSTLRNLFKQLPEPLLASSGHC

Consider `NNc1nc(-c2ccc(N)cc2)cs1`, for which the result in test [1], in [2], in test [3], in test [4], in test [5] and in test [6] was inactive. The outcome in test [7] and in test [8] was inactive.
For `NCCCN1CCOCC1`, the compound was called inactive in test [1], in test [2], in test [3], in test [4], in [5] and in test [6]. For the same compound, the outcome in test [7] and in test [8] was inactive.
Turning to `CCn1c2ccccc2c2cc(N)ccc21`, the result in test [1], in [2], in test [4], in [6] and in [8] was inactive. In addition, the AC50 was 31.7 µM (active) in test [3], 5.05 µM (active) in test [5] and 100 µM (active) in [7].
Take `Nc1cccc(S(=O)(=O)c2cccc(N)c2)c1`: the compound was classed as inactive in test [1], in test [2], in test [3], in [4], in [5] and in [6]. For the same compound, the compound was called inactive in test [7] and in test [8].
Turning to `CC(C)=CCCC(C)=CCCC(C)=CCO`, the outcome in [1], in test [2], in test [3], in [4], in [5] and in test [9] was inactive. Also, the outcome in test [7], in test [10] and in [8] was inactive.
In the case of `CN(C)C(=N)N=C(N)N`, the compound was called inactive in test [1], in test [2], in test [3], in test [4], in test [5] and in test [6]. Also, the outcome in test [7], in test [10] and in test [8] was inactive.
Take `C/C=C(\C)C(=O)OCc1ccccc1`: the outcome in [1], in [2], in [3], in test [4], in test [5] and in [6] was inactive. Also, the result in test [7] and in [8] was inactive.
Take `CN(C)c1ccc(O)c2c1C[C@H]1C[C@H]3[C@H](N(C)C)C(=O)C(C(N)=O)=C(O)[C@@]3(O)C(=O)C1=C2O`: the compound was called inactive in test [1], in [2], in test [3], in test [4], in test [5] and in test [6]. For the same compound, the result in test [7] and in [8] was inactive.
Take `c1cc(C(c2ccc(OCC3CO3)cc2)c2ccc(OCC3CO3)cc2)ccc1OCC1CO1` (stereo unspecified): the AC50 in test [1] is 25.2 µM (active); in test [3], 26.3 µM (active); in test [4], 53.2 µM (active); in test [6], 19.8 µM (active). The result in test [2], in [5], in test [7] and in test [8] was inactive.
For the compound `CCCCCCCCCCCCN(CCCCCCCCCCCC)CCCCCCCCCCCC`, the outcome in test [1], in [2], in test [3], in test [4], in test [5] and in test [6] was inactive. Moreover, the outcome in test [7], in [10] and in test [8] was inactive.
As to `CCC(C)(O)CCC=C(C)C` (stereo unspecified), the compound was classed as inactive in test [1], in [2], in [3], in test [4], in test [5] and in test [6]. Besides, the compound was called inactive in test [7] and in [8].
`C=CC(C)(C)O`: the compound was classed as inactive in test [1], in [2], in [3], in test [4], in [5] and in [6]. Further, the outcome in test [7] and in [8] was inactive.
Turning to `CC1CCC(C(C)CS)CC1S` (stereo unspecified), the AC50 in [1] was 33.4 µM (active); in [5] it was 45.9 µM (active); in test [8], 55.1 µM (active). Besides, the result in test [2], in test [3], in [4], in test [9], in [7] and in [10] was inactive.
Take `ClCCCl`: the compound was called inactive in test [1], in [2], in test [3], in test [4], in [5] and in test [6]. The outcome in [9], in test [7] and in test [8] was inactive.
Turning to `C=CC(=O)OCCOCCOCC`, the compound was classed as inactive in test [1], in test [2], in [4], in [5], in test [6] and in [9]. The compound was classed as inactive in test [7] and in [8]. Also, the AC50 in test [3] was 48.2 µM (active).
As for `CC(C)C(C)(C)C(C)(C)C(C)(C)S`, the outcome in [1], in test [2], in test [3], in test [4], in test [5] and in [6] was inactive. Moreover, the result in test [7] and in test [8] was inactive.
As to `CC(CC(C)(C)C)CC(C)(C)CC(C)(C)C` (stereo unspecified), the result in test [1], in test [2], in [3], in test [4], in test [5] and in test [6] was inactive. Moreover, the compound was called inactive in test [7] and in test [8].
Turning to `O=C(O)c1ccc(C(=O)O)cc1`, the call in test [1], in test [2], in test [3], in [4], in test [5] and in test [6] was inactive. For the same compound, the compound was called inactive in [9], in [7] and in test [8].
With `CCCCCC(CO)CCC` (stereo unspecified), the compound was called inactive in test [1], in [2], in [3], in [4], in test [5] and in [6]. The result in test [7] and in [8] was inactive.
For `CC(C)(C)NC(N)=O`, the compound was called inactive in test [1], in test [2], in test [3], in [4], in test [5] and in test [6]. In addition, the compound was classed as inactive in test [7] and in test [8].
For the compound `CCCCCCCCC`, the compound was called inactive in test [1], in test [2], in test [3], in [4], in test [5] and in test [6]. Also, the compound was called inactive in test [7] and in test [8].
Take `Nc1cc([N+](=O)[O-])ccc1Cl`: the compound was classed as inactive in [1], in [2], in [3], in test [4], in test [6] and in [7]. In test [8], the compound was classed as inactive. Moreover, the AC50 in test [5] was 20.2 µM (active).
Turning to `CCCC(=O)OCCC(C)CCC=C(C)C` (stereo unspecified), the compound was classed as inactive in test [1], in test [2], in test [3], in [4], in test [5] and in test [6]. Also, the result in [7], in test [10] and in [8] was inactive.
With `CCCCCCCCCOC(C)=O`, the result in test [1], in [2], in test [3], in test [4], in test [5] and in test [6] was inactive. The outcome in test [7] and in [8] was inactive.
In the case of `CC1COc2ccccc2N1C(=O)C(Cl)Cl` (stereo unspecified), the result in test [1], in test [2], in test [3], in test [4], in [5] and in test [7] was inactive. The compound was called inactive in test [8]. The AC50 in [6] is 27.4 µM (active).
`O=[N+]([O-])c1cc(C(F)(F)F)ccc1Cl`: the compound was called inactive in test [1], in test [2], in test [3], in test [4], in test [5] and in [6]. The outcome in test [7] and in [8] was inactive.
As to `c1ccc(CCCc2ccccn2)cc1`, the compound was called inactive in test [1], in test [2], in test [3], in [4], in test [5] and in test [9]. Further, in test [7], the outcome was inactive. Moreover, the AC50 in test [8] was 72.7 µM (active).
`O=C1CCc2ccccc2O1`: the outcome in test [1], in [2], in test [3], in test [4], in test [5] and in test [9] was inactive. Besides, the result in test [7] and in test [8] was inactive.
As for `O=C1CCCCCCCCCCCCCCO1`, the AC50 in [1] was 120 µM (active); in [3], 100 µM (active); in [4], 181 µM (active); in [5] it was 145 µM (active); in [10] it was 100 µM (active). Besides, the outcome in test [2], in [9], in [7] and in [8] was inactive.
